In the library only some 19% were active in any assay of this set; here they are far more common.
HT1080NT lethal: qHTS for induction of synthetic lethality in tumor cells producing 2HG: qHTS for the HT-1080-NT fibrosarcoma cell line | HT-1080-NT fibrosarcoma viability, CellTiter-Glo ATP luminescence, 48 h | Potency, µM (top dose mostly 46.1 µM), hits mostly cytotoxic | actives 1.6% (n = 360,000) | AID 686970, 2013;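 also: NT is the 2HG producing partner of a matched IDH1 knockdown line; nearly all actives have a fitted effect of over 55% in size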
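HT-1080-NT fibrosarcoma cells (2HG-overproducing), 750 cells/well in RPMI with 5% FBS, dosed after 2 h and incubated 48 h at 37C. CellTiter-Glo luminescence normalized to DMSO and no-cell wells; concentration-response curves fitted and classed.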
KB-V1 cytotox: qHTS assay for MDR1-selective chemotherapeutics: Primary screen using the drug-selected MDR subline cells KB-V1 | KB-V1 MDR cells viability, CellTiter-Glo, 72 h | AID 1347076, 2019 | actives 3.4% (n = 400,000) | Potency, µM (highest dose often 46.1 µM), usual class: cytotoxic; also: nearly all actives have a fitted effect of over 60% in size
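KB-V1, DMEM (no phenol red) + 10% FBS; cpd pin-transferred, titration series; 72 h, 37 degrees C; CellTiter-Glo, luminescence. Data normalized, curve-fit.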
DT40 TDP1 CPT: qHTS for Inhibitors of human tyrosyl-DNA phosphodiesterase 1 (TDP1): qHTS in cells in presence of CPT; chicken DT40 Tdp1-/-;hTDP1 cells + 20 nM CPT, ATP luminescence, 48 h; Potency, µM (top dose mostly 46.2 µM), usual class: inhibitors; actives 12% (n = 420,000); also: nearly all actives have a fitted effect of over 55% in size
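Cell growth measured by CellTiter-Glo luminescence after a minimum 48 h, 37 C compound exposure with 20 nM CPT in Tdp1-knockout DT40 cells stably expressing hTDP1, seeded 400/well; qHTS titration format.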
KB-3-1 tox: qHTS assay for MDR1-selective chemotherapeutics: Primary screen using the parental adenocarcinoma cell KB-3-1; KB-3-1 viability, CellTiter-Glo ATP luminescence, 72 h; Potency, µM (series often up to 46.1 µM), most hits filed as cytotoxic; actives 1.4% (n = 400,000); also: nearly all actives have a fitted effect of over 60% in size
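Parental KB-3-1 viability, qHTS format: 72 h compound exposure, 37 °C; CellTiter-Glo; media-only wells and DMSO plates as controls; concentration-effect fits on corrected data.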
HT1080 IDH1KD tx: qHTS for induction of synthetic lethality in tumor cells producing 2HG: qHTS for the HT-1080-IDH1KD cell line; HT-1080 IDH1 knockdown viability, ATP luminescence, 48 h; Potency, µM (top dose mostly 46.1 µM), usual class: cytotoxic; actives 2% (n = 360,000); AID 686971, 2013
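Luminescent ATP read-out (CellTiter-Glo, 10 min at room temperature) after 48 h compound exposure at 37 °C gave viability of IDH1-knockdown HT-1080 cells. Activity was normalised to DMSO and cell-free wells, then fitted as concentration-response curves.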
DT40 TDP1 no CPT: qHTS for Inhibitors of human tyrosyl-DNA phosphodiesterase 1 (TDP1): qHTS in cells in absence of CPT; DT40 Tdp1-/- hTDP1 cells, no CPT, ATP luminescence, 48 h; Potency, µM (titrated, usually from 46.2 µM), usual class: inhibitors; actives 15% (n = 420,000); AID 686978, 2013; also: nearly all actives have a fitted effect of over 55% in size
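Compound effects on proliferation are scored in DT40 Tdp1-/-;hTDP1 cells in the absence of CPT. ATP levels (CellTiter-Glo luminescence) are recorded after a ≥48 hr, 37 °C incubation.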
Hits are given with their value; n = inactive; u = inconclusive; x = no result given; ! = a repeat was not active; [ ] = remark or other dose. Calls follow the shape of the dose curve; as a rule, active = well fitted curve in the direction sought with a large enough effect; inconclusive = small, poorly fitted or top-dose-only effect, or another doubt; inactive = no such curve, though single readings can be large; an effect the other way counts as inactive or inconclusive.

SMILES	HT1080NT lethal	KB-V1 cytotox	DT40 TDP1 CPT	KB-3-1 tox	HT1080 IDH1KD tx	DT40 TDP1 no CPT
O=C(N/N=C/c1ccccn1)c1cc(C2CC2)nc2ccccc12	u	n	23.1µM	n	u	u
COC(C[C@@H]1O[C@H]1C(=O)[C@@H](C)OCc1ccccc1)OC	n	n	18µM	u	n	n
COc1ccccc1-c1coc2cc(OC(=O)N3CCOCC3)ccc2c1=O	n	n	n	n	n	u
CCOC(=O)c1cc(-c2ccccc2)n(-c2cccc(C(=O)Nc3ccc(OC)cc3)c2)c1C	x	n	u	n	x	u
CCCCCCCNC(=O)C1(CC2CC(c3ccc(Cl)cc3)=NO2)CCN(C(=O)c2cc(OCC)c(OCC)c(OCC)c2)CC1 (centres undefined)	n	n	20.6µM	n	n	10.3µM
COc1ccc(CCNC(=O)CCc2cn(Cc3ccc(C)cc3)c3ccccc23)cc1OC	x	x	13µM	x	x	15µM
CC1CCN(CCNC(=O)c2ccc(Cn3c(SCc4ccccc4)nc4cccnc43)cc2)CC1	x	n	u	n	x	u
COc1ccc(CCn2c(N)c(C(=O)NCc3ccco3)c3nc4ccccc4nc32)cc1OC	u	n	23.1µM	n	17.8µM	16.4µM
COc1ccc(NC(=O)CCNS(=O)(=O)c2cccc3nsnc23)cc1Cl	x	n	n	n	x	n
CCOC(=O)c1c(-c2ccc(C)cc2)csc1NC(=O)C1CCCO1 (centres undefined)	n	n	u	n	n	26µM
Cc1cccc(-n2c(SCC(=O)NCc3ccc4c(c3)OCO4)nc3ccccc3c2=O)c1	n	n	u	n	n	u
O=C(c1cnn2c(C(F)(F)F)cc(-c3cccs3)nc12)N1CCN(Cc2ccccc2)CC1	n	n	u	n	n	15µM
Cc1ccc2nc(-c3ccccc3)c(Cc3cccc(Cl)c3)n2c1	u	n	20.6µM	n	u	18.4µM
O=C(CN1CCc2ccccc21)NC(=O)NC1CCCCC1	n	n	u	n	n	u
Cc1ccc(NC(=O)CNc2cccc(S(=O)(=O)N3CCOCC3)c2)cc1F	n	n	u	n	n	u
COc1ccccc1Oc1ccc(S(=O)(=O)NCc2ccccn2)cc1	n	u	u	u	n	14.1µM
Cc1cc(C(=O)C(=O)N(C)C)c(C)n1-c1ccc(Cl)c(Cl)c1	n	u	u	n	n	21µM
CCN(CC)S(=O)(=O)c1cc(NC(=O)CNc2cccc(S(=O)(=O)N3CCOCC3)c2)ccc1C	6.5µM	n	5.2µM	8.2µM	18µM	2.1µM
Cc1[nH]c2ccccc2c1C(=O)COC(=O)c1nccnc1N	n	n	n	u	n	n
CSc1ccc(CCNC(=O)CCc2c(C)nc3c(c(C)nn3-c3ccc(C)c(C)c3)c2C)cc1	x	n	n	n	x	n
O=C(CN1C(=O)C(=O)N(Cc2ccccc2)C1=O)Nc1ccc(OC(F)F)cc1	n	u	n	n	n	n
COc1ccc(OC)c(-n2c(SCC(C)=O)nnc2-c2cccc(S(=O)(=O)N(C)C)c2)c1	n	n	n	n	n	n
Cn1c(SCC(=O)NC2CCCC2)nnc1C(F)(F)F	n[9.24 µM]	n	n	n	n	n
O=C(NNC(=O)c1cc(-c2ccc(Cl)c(Cl)c2)nc2ccccc12)Nc1ccccc1	u	u	15µM	u	u	u
COc1ccc(-c2cccc(NS(=O)(=O)c3cccs3)c2)nn1	x	n	u	n	x	u
SMILES	HT1080NT lethal	KB-V1 cytotox	DT40 TDP1 CPT	KB-3-1 tox	HT1080 IDH1KD tx	DT40 TDP1 no CPT
COc1cccc(N2CCN(C(=O)CCS(=O)(=O)c3ccc4c(c3)CC(=O)N4C)CC2)c1	x	n	u	n	x	u
O=C(Cn1c(=O)n(-c2ccccc2)c(=O)c2c3c(sc21)CCCC3)Nc1cccc(F)c1	x	n	u	n	x	n
CCC(CC)=N/N=C/c1c(O)n(CC)c2cc(C3=NNC(=O)CC3)ccc12	n	n	u	n	n	9.2µM
Cc1ccc(NC(=O)CN(C)S(=O)(=O)c2ccc3c(c2)n(C)c(=O)c(=O)n3C)c(C)c1	n	n	18.4µM	n	n	u
O=C(O)CCCCCCCCc1cn(Cc2ccc(C(=O)c3ccccc3)cc2)nn1	3.7µM	9.2µM!	3.7µM	4.6µM!	4.6µM	4.1µM
N#C/C(=C/C1=C(N2CCOCC2)C(=C/c2cccc([N+](=O)[O-])c2)/CC1)C(=O)Nc1ccccc1F	n	x	10µM	x	n	8.2µM
Nn1cc(-c2ccccc2)nc1SCC(=O)NCCc1ccccc1	n	23.1µM	n	n	n	u
Cn1c(SCC(=O)Nc2ccccc2)nc2c([nH]c3ccccc32)c1=O	n	n	u	n	n	u
CCOc1ccc(CCN2C(=O)C(=O)N([C@@H](Cc3ccccc3)CN3CCC[C@@H]3CN3C(=O)C(=O)NC[C@@H]3Cc3ccc(O)cc3)C[C@@H]2Cc2ccccc2)cc1	n	n	n	n	n	n
COc1ccc(CNC(=O)[C@H](C)NC(=O)C2CCN(C(=O)[C@@H](N)Cc3ccccc3)CC2)cc1	n	n	n	n	n	n
N#C/C(=C/C1=C(N2CCOCC2)C(=C/c2ccccc2)/CC1)C(=O)Nc1ccccc1F	n	n	13µM	u	n	16µM
CCN(Cc1ccncc1)Cc1nc(-c2ccc(C(=O)OC)cc2)no1	n	n	u	u	n	20.6µM
CCOC(=O)c1[nH]c(C)c(C(=O)Nc2ccc(C)c(C)c2)c1C	n	u	u	u	n	u
COc1ccc(OC)c(CCNc2nccn(-c3ccc(C)c(C)c3)c2=O)c1	x	n	14.6µM	n	x	20.6µM
Cc1nc(C)c(-c2csc(N)n2)s1	n	n	n	n	n	n
CN1CCN(C2Cc3cc(Cl)ccc3Sc3cc(F)ccc32)CC1 (centres undefined)	u	18.4µM	u	18.4µM	u	u
Cc1ccc(S(=O)(=O)NC(C)C(=O)OCC(=O)Nc2sccc2C(N)=O)cc1 (centres undefined)	n	n	n	n	n	n
Cc1cc(C)cc(CC(=O)N2CCC2(C)C(=O)NS(=O)(=O)c2ccccc2Cl)c1 (centres undefined)	n	n	n	n	n	n
